Compounds without any hit were thinned out: in the full panel of roughly 83,000, 20% have a hit.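 Interpretation: 100, growth as untreated; towards 0, rising growth inhibition; 0, no net growth; 0 to -100, cell death. Compounds scoring below 10 were considered active.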 Values without a mark were called inactive. Calls of active or inactive are those of the source.

Test systems include SR leukemia; RPMI-8226 leukemia; OVCAR-8 ovarian; OVCAR-5 ovarian; OVCAR-4 ovarian; SK-OV-3 ovarian; OVCAR-3 ovarian; HS 578T breast; NCI/ADR-RES ovarian; IGROV1 ovarian.
What all share (assay): NCI-60 one-dose screen, 48 h (100 = growth as untreated, 0 = no growth, -100 = all killed)
Conditions in all cases: 10 µM unless noted

For `Cc1ccc2nc(-c3cc4c([nH]c5ccccc54)c(-c4ccc(F)c(F)c4)n3)[nH]c2c1`, the growth with SR leukemia was -18.8% (active); in the assay on RPMI-8226 leukemia it was 47.4%; in the assay on OVCAR-8 ovarian it was 78.3%; with OVCAR-5 ovarian, 113%; with OVCAR-4 ovarian, 69%; in the assay with SK-OV-3 ovarian it was 109%. For the same compound, the growth was 96.7% with OVCAR-3 ovarian, 108% with HS 578T breast and 83% in the assay on NCI/ADR-RES ovarian.

As to `CC(C)(C)n1cc(-c2ccnc(NCCCNS(=O)(=O)c3ccc(C(F)(F)F)cc3)c2)c(-c2cccc(O)c2)n1`, the growth with SR leukemia is -7.63% (active); in the assay with RPMI-8226 leukemia, -9.47% (active); in the assay with OVCAR-8 ovarian, 28%; with OVCAR-5 ovarian, 36.1%; in the assay on OVCAR-4 ovarian, 41.7%; in the assay on SK-OV-3 ovarian, 70.1%. In addition, the growth in the assay on IGROV1 ovarian is 31.3%; in the assay with OVCAR-3 ovarian it was 42.5%; in the assay with HS 578T breast, 23.5%; in the assay on NCI/ADR-RES ovarian, 34.6%.

As to `COc1ccc2[nH]c(=O)c3c4ccccc4cn3c2c1`, the growth in the assay with SR leukemia is -27.2% (active); with RPMI-8226 leukemia it was -59.6% (active); in the assay with OVCAR-8 ovarian it was 24.4%; in the assay on OVCAR-5 ovarian it was 31.4%; in the assay on OVCAR-4 ovarian it was 49.1%; in the assay on SK-OV-3 ovarian, 32.8%. Also, the growth with IGROV1 ovarian was 16.8%; with NCI/ADR-RES ovarian, 24.8%.

On to `COc1ccc2c(c1)[nH]c(=O)c1c3cc(OC)ccc3cn21`, for which the growth was 20.4% in the assay on SR leukemia; -63.2% (active) in the assay on RPMI-8226 leukemia; 4.9% (active) in the assay with OVCAR-8 ovarian; 25.9% with OVCAR-5 ovarian; 46.1% in the assay on OVCAR-4 ovarian; 42.4% with SK-OV-3 ovarian. For the same compound, the growth with IGROV1 ovarian is 16.8%; in the assay with NCI/ADR-RES ovarian it was 21.5%.

In the case of `N=C(N)c1ccc(-c2ccc(-c3ccc4ccccc4c3)s2)cc1`, the growth in the assay with SR leukemia was 6.46% (active); with RPMI-8226 leukemia, 60.7%; in the assay on OVCAR-8 ovarian, 102%; with OVCAR-5 ovarian it was 110%; in the assay with OVCAR-4 ovarian, 100%; in the assay on IGROV1 ovarian, 91.3%. In addition, the growth was 102% with OVCAR-3 ovarian, 104% in the assay on HS 578T breast and 98.8% with NCI/ADR-RES ovarian.

`C=C1CCC2C3(C)COC(c4ccc(N(C)C)cc4)OC3CCC2(C)C1C/C=C1/C(=O)OCC1O` (stereo not drawn): the growth in the assay with SR leukemia is 21.9%; with RPMI-8226 leukemia, -52.9% (active); with OVCAR-8 ovarian, 47.5%; with OVCAR-5 ovarian, 96.3%; in the assay with OVCAR-4 ovarian, 68.3%; with SK-OV-3 ovarian, 84%. For the same compound, the values for the growth in the assay with IGROV1 ovarian and in the assay on NCI/ADR-RES ovarian were 39.3% and 65.1%, respectively.

With `COc1ccc(Nc2nc(N)nc3c2CCN(Cc2ccc(OC)cc2OC)C3=O)cc1`, the growth with SR leukemia is 60.2%; with RPMI-8226 leukemia, 41.9%; in the assay on OVCAR-8 ovarian it was 82.6%; in the assay on OVCAR-5 ovarian, 72.5%; in the assay with OVCAR-4 ovarian, 91.2%; in the assay on SK-OV-3 ovarian it was 90.5%. For the same compound, the values for the growth with OVCAR-3 ovarian, with HS 578T breast and in the assay on NCI/ADR-RES ovarian were 88%, 82.7% and 93.4%, respectively.

As to `COc1cc(/C=C/c2cc(/C=C/c3ccc(O)c(OC)c3)n(C(N)=O)n2)ccc1O`, the growth in the assay with SR leukemia is -3.77% (active); in the assay on RPMI-8226 leukemia, -44% (active); in the assay on OVCAR-8 ovarian, -6.69% (active); in the assay on OVCAR-5 ovarian it was -30.7% (active); in the assay on OVCAR-4 ovarian it was -6.24% (active); in the assay with IGROV1 ovarian, 1.18% (active). Further, the growth in the assay with OVCAR-3 ovarian is -72.7% (active); with HS 578T breast it was -11.3% (active); in the assay on NCI/ADR-RES ovarian, 7.68% (active).

As to `Cn1ncc2c(Sc3ccc(Cl)cc3)ncnc21`, the growth was 53.6% in the assay with SR leukemia; 48.5% with RPMI-8226 leukemia; 101% in the assay on OVCAR-8 ovarian; 109% with OVCAR-5 ovarian; 95.7% in the assay with OVCAR-4 ovarian; 94.2% in the assay on SK-OV-3 ovarian. In addition, the growth in the assay with IGROV1 ovarian is 87.4%; with NCI/ADR-RES ovarian, 103%.

Regarding `O=C(N/N=C/C=C\c1ccccc1)C(=O)N/N=C/C=C/c1ccccc1`, the growth was 103% in the assay with SR leukemia; 102% in the assay with RPMI-8226 leukemia; 105% with OVCAR-8 ovarian; 112% in the assay on OVCAR-5 ovarian; 112% with OVCAR-4 ovarian; 111% in the assay with SK-OV-3 ovarian. Also, the values for the growth in the assay with IGROV1 ovarian and in the assay with HS 578T breast were 106% and 116%, respectively.

As to `N=C(N)c1ccc(-c2cc(Cl)cc(Cl)c2)cn1`, the growth is 55% in the assay on SR leukemia; 82.8% in the assay on RPMI-8226 leukemia; 99.2% in the assay on OVCAR-8 ovarian; 89.4% with OVCAR-5 ovarian; 97.1% with OVCAR-4 ovarian; 89.1% in the assay with IGROV1 ovarian. The growth was 97.4% with OVCAR-3 ovarian, 87.2% in the assay on HS 578T breast and 94.2% in the assay on NCI/ADR-RES ovarian.

In the case of `O=C1NC(=C(Cl)Cl)/C(=N/S(=O)(=O)N2CCC(C3(C(F)(F)F)N=N3)CC2)N1`, the growth in the assay with SR leukemia was 13.3%; with RPMI-8226 leukemia, 23.9%; in the assay on OVCAR-8 ovarian, 96.2%; with OVCAR-5 ovarian it was 105%; in the assay on OVCAR-4 ovarian it was 98.1%; with IGROV1 ovarian it was 43.5%. Moreover, the growth with OVCAR-3 ovarian was 40%; with HS 578T breast it was 95.8%; in the assay on NCI/ADR-RES ovarian, 106%.

In the case of `O=[N+]([O-])c1ccc(/C=C/C2(CCl)OCCO2)cc1`, the growth was 1.55% (active) in the assay with SR leukemia; 68.5% in the assay with RPMI-8226 leukemia; 82.4% in the assay with OVCAR-8 ovarian; 111% with OVCAR-5 ovarian; 102% in the assay on OVCAR-4 ovarian; 103% with SK-OV-3 ovarian. In addition, the figures for the growth with OVCAR-3 ovarian, with HS 578T breast and with NCI/ADR-RES ovarian were 112%, 109% and 98.8%, respectively.

Turning to `Cn1c(=O)cc(NC(=O)CN2CCN(c3cc4c(cc3F)c(=O)c(C(=O)O)cn4C3CC3)CC2)[nH]c1=O`, the growth in the assay on SR leukemia is 103%; with RPMI-8226 leukemia, 97.3%; with OVCAR-8 ovarian it was 98%; with OVCAR-5 ovarian, 95.9%; in the assay on OVCAR-4 ovarian it was 96.9%; in the assay on SK-OV-3 ovarian, 112%. Besides, the growth in the assay with IGROV1 ovarian is 101%; in the assay on OVCAR-3 ovarian, 99.5%; in the assay with HS 578T breast it was 103%; in the assay with NCI/ADR-RES ovarian, 98.1%.

On to `O=C([O][Sn]([O]C(=O)c1ccccn1)([c]1ccccc1)[c]1ccccc1)c1ccccn1`, for which the growth is 47.6% in the assay with SR leukemia; 26% in the assay with RPMI-8226 leukemia; 93.6% in the assay on OVCAR-8 ovarian; 94.9% in the assay with OVCAR-5 ovarian; 81.3% in the assay with OVCAR-4 ovarian; 99.7% in the assay with SK-OV-3 ovarian. Also, the growth with IGROV1 ovarian is 74.1%; with OVCAR-3 ovarian, 71.4%; with HS 578T breast, 88.5%; with NCI/ADR-RES ovarian it was 95.1%.

For the origin of these results see PubChem BioAssay (NCI).
